PubChem BioAssay (NCATS)
Inconclusive results are not listed. Unmarked numbers belong to inactive results. Active and inactive are the calls of the source. Calls come from the whole dose curve; as a rule, active = well fitted inhibition curve with a large enough effect; inconclusive = small, poorly fitted or top-dose-only effect; inactive = flat fitted curve, though single readings scatter.

biological target: Calcium and integrin-binding protein 1 (Homo sapiens) (UniProt Q99828); experiment: Primary qHTS for Identification of Calcium Integrin Binding Protein 1 (CIB1) Competitor (AID 1508620); details: CIB1-GST / FITC-alphaIIb peptide fluorescence polarization; series mostly up to 114 µM; activity change, negative = inhibition: at the top concentration;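 for activity change, negative = inhibition: GST tagged CIB1 binding a fluorescein labelled alphaIIb integrin peptide tracer; top concentration of the series differs between compounds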
Sequence (Q99828 whole entry, looked up): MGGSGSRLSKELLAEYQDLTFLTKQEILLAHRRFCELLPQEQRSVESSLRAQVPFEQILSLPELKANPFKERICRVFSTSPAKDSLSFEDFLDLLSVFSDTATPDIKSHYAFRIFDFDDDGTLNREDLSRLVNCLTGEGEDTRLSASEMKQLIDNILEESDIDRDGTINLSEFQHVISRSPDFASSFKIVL
From the text: Assay Provider: Ulhas P. Naik, PhD Sidney Kimmel Medical College Thomas Jefferson University, Philadelphia, PA Primary function of platelets is to maintain hemostasis. At the site of vascular injury, platelets adhere to adhesive proteins such as collagen and von Willebrand factor. Adherent platelets are activated and generate soluble platelet agonists such as thrombin, ADP and thromboxane A2. Following exposure of circulating platelets to these agonists, results in platelet shape change, granule secretion and activation of platelet integrin alphaIIb-beta3. Ligand binding to activated integrin alphaIIb-beta3 triggers outside-in signaling, leading to platelet aggregation, stabilization of platelet plug, and clot retraction. Upon atherosclerotic plaque rupture also causes platelet plug formation, which underlies a number of cardiovascular diseases such as myocardial infraction and stroke. A number of anti-platelet drugs such as aspirin, clopidogrel, prasugrel, vorapaxar, and eptifibatide are currently available to prevent the thrombotic complications. However, these anti-platelet agents have several limitations including inherent variability in individual responses, developing resistance, and serious bleeding side effects. For these reasons they are not suitable for long-term protection. Based on the experiences with current anti-platelet drugs, it appears that the most useful therapeutic approach is to intersect the secondary responses such as integrin outside-in signaling or recruitment of platelets by TxA2 and secreted ADP. Compounds, which can largely preserve the primary hemostatic function of platelets but inhibit secondary response will be most desired therapeutic agents for treatment of cardiovascular disease. CIB1 is a calcium integrin binding protein, which specifically interact with the alphaIIb subunit of integrin alphaIIb-beta3. Binding of CIB1 to alphaIIb regulates the outside-in signaling in platelets, which is needed for thrombus stabilization and thrombus growth. […] Therefore, we propose that discovery of a small molecule that can prevent the association of CIB1 and alphaIIb-beta3 will be a potential anti-platelet agent that can block the thrombus formation without undue effect on hemostasis. Reference: [1] Naik MU, Nigam A, Manrai P, et al. CIB1 deficiency results in impaired thrombosis: the potential role of CIB1 in outside-in signaling through integrin alpha IIb beta 3. J Thromb Haemost.
PROTOCOL TABLES SEQUENCE No. (1, 2, 3, etc.); […] (e.g., Cells, Incubation, Reagent, etc.); VALUE and DESCRIPTION. 1; Reagent; 3 uL; Protein or buffer (4/3x) 2; Compound; 46 nL; Control inhibitor / compound library 3; Time; 15 min; Room temperature incubation 4; Reagent; 1 uL; Fluorescent labeled peptide (4x) 5; Time; 1000 rpm; Centrifuge 6; Time; 15 min; Room temperature incubation 7; Detection; Ex 480/ Em 540; ViewLux Fluorescence Read NOTES (numbers refer to sequence above) 1; Protein Mixture: C1B1-GST (final concentrations of 1 uM). […] 3; Room temperature incubation. 4; Fluorescent Labeled Peptide: FITC-aIIb (final concentration of 100 nM). Sequence of alphaIIb peptide: Acetyl-[…]-FITC (purity is 95.83%). 5; Centrifuge 1000 rpm (164 g) for 15 seconds. 6; Room temperature incubation. 7; ViewLux Fluorescent Polization Read: excitation = 480(20) / emission = 540(25) S and P; FITC Dichroic mirror.
% is set by controls: 0 for no effect and ±100 for the full control effect.

Compound	activity change, negative = inhibition	outcome
COc1cc(O)c(C(=O)CCc2ccc(O)cc2)c(O[C@@H]2O[C@H](CO)[C@@H](O)[C@H](O)[C@H]2O)c1	-2.36% [at 57.7 µM]	–
CC(=O)c1c(OCCN2CCCCC2)c(OCCC(C)c2ccc(F)cc2)c2oc(C)nc2c1C (stereo not given)	2.9%	–
Cc1ccc(NS(=O)(=O)c2cc3c(cc2NCCO)NC(=O)CC3)cc1C	-5.96%	–
CCCCCCCCCCCCCCCCOCCCOP(=O)(O)COC(CO)Cn1ccc(N)nc1=O (stereo not given)	-0.0726%	–
COCCOCCOc1ccc(C2=N[C@@](C)(C(=O)O)CS2)c(O)c1	-2.85%	–
CC(C)c1ccc(NC(=O)C(c2ccccc2)N(C)C(=O)Cc2c[nH]c3ccccc23)cc1 (stereo not given)	0.808%	–
C[C@@H](c1nc(-c2ccc(C#N)cc2)cs1)[C@](O)(Cn1cncn1)c1cc(F)ccc1F	1.06%	–
C[N+]1(C)[C@@H]2CC[C@H]1CC(OC(=O)C(O)c1ccccc1)C2 (stereo not given in full)	-5.89%	–
CCC(=O)Nc1cccc(Oc2nc(Nc3ccc(N4CCN(C)CC4)cc3OC)ncc2Cl)c1	-20.1%	–
C=C1[C@@H](C2=CC(=O)OC2)CC[C@@]2(O)[C@@H]1CC1[C@H]2CC[C@@H]2C[C@@H](O[C@H]3O[C@@H](C)[C@@H](O[C@@H]4O[C@H](CO[C@@H]5O[C@H](CO)[C@@H](O)[C@H](O)[C@H]5O)[C@@H](O)[C@H](O)[C@H]4O)[C@H](OC)[C@H]3O)CC[C@]12C (stereo not given in full)	-1.27% [at 30.2 µM]	–
C/C=C(/COC(=O)/C(C)=C/C)C(=O)OC/C=C/c1ccc(OC)cc1	0.751% [at 57.7 µM]	–
CC(C)N(CCCNC(=O)Nc1ccc(C(C)(C)C)cc1)C[C@H]1O[C@@H](n2cc(Br)c3c(N)ncnc32)[C@H](O)[C@@H]1O	-6.2%	–
O=C(c1ccc(F)c(F)c1Nc1ccc(I)cc1F)N1CC(O)(C2CCCCN2)C1 (stereo not given)	-0.096%	–
CNc1ccc([N+](=O)[O-])cc1-n1cnc(-c2ccc(C(F)(F)F)cc2)c1	1.9%	–
CC(=O)Nc1nc2c(Oc3cc(-c4ccc(C(F)(F)F)cc4)ncn3)cccc2s1	4.3%	–
COc1cc2nc(-c3cc(F)ccc3O)nc(N[C@@H]3CNC[C@H]3C(C)(C)O)c2cc1OC	-10.1%	–
CCCCc1nc(C)c(CC(=S)N(C)C)c(=O)n1Cc1ccc(-c2ccccc2-c2nn[nH]n2)cc1	5.94%	–
COc1ccc2c(c1)C[C@H](C(=O)Nc1ccc(-c3cn[nH]c3)cc1OCCN(C)C)CO2	-10.4%	–
C=C1C(=O)O[C@@H]2/C=C(/C)CC3C=C(C[C@H](OC(=O)/C(C)=C\C)[C@@H]12)C(=O)O3 (stereo not given in full)	-16.2% [at 57.7 µM]	–
CC1OC2O[C@H]3[C@@H](OCC(O)[C@H]3O)OC(=O)C34CCC(C)(C)CC3C3=CCC5C6(C)CC(O)C(OC7OC(CO)C(O)C(O)C7O[C@@H]7OC[C@H](OC(=O)CC(C)(O)CC(=O)OC1C(OC1OCC(O)C(O)C1O)C2O)[C@@H](O)[C@H]7O)C(C)(CO)C6CCC5(C)C3(C)CC4 (stereo not given in full)	-10.2% [at 57.7 µM]	–

Compound	activity change, negative = inhibition	outcome
Cc1ccccc1C(=O)Nc1ccc(C(=O)N2CCC[C@@H](O)c3cc(Cl)ccc32)c(C)c1	1.3%	–
CN(C)CC(=O)Nc1ccc2[nH]c(=O)c3ccccc3c2c1	-1.95%	–
CC(=O)C1=C(O)C2c3c[nH]c4cccc(c34)CC2C(C)(C)N(C)C1=O (stereo not given)	-10.2%	–
O=C(NC(NC(=S)Nc1ccc(F)c([N+](=O)[O-])c1)C(Cl)(Cl)Cl)C(c1ccccc1)c1ccccc1 (stereo not given)	-2.42% [at 30.2 µM]	–
CCCCc1nc(Cl)c(CO)n1Cc1ccc(-c2ccccc2-c2nnn[nH]2)cc1	-8.41%	–
CN(CCCNC(=O)c1ccc2nc3c(c(Cl)c2c1)CCCC3)Cc1ccccc1	-1.61%	–
COc1ccc(NC(=O)N2CCc3c2ccc2ccccc32)cc1N1CCN(C)CC1	-8.27%	–
CC1(C)SC2C(NC(=O)[C@H](NC(=O)N3CCNC3=O)c3ccccc3)C(=O)N2C1C(=O)O (stereo not given in full)	-2.01%	–
Cn1nccc1Nc1nccc(-c2ccn([C@H](CO)c3ccc(Cl)c(F)c3)c(=O)c2)n1	-9.42%	–
CCOC(=O)CCC(=O)O[C@H]1[C@H](O[C@@H]2[C@@H](C)[C@H](O[C@H]3C[C@@](C)(OC)[C@@H](O)[C@H](C)O3)[C@@H](C)C(=O)O[C@H](CC)[C@@](C)(O)[C@H](O)[C@@H](C)C(=O)[C@H](C)CC2(C)O)O[C@H](C)C[C@@H]1N(C)C (stereo not given in full)	-5.45%	–
O=C(O)c1ccc(O)c2ncc(N3CCCN(CCc4cccc5ccccc45)CC3)cc12	-11.8%	–
CCN(CCCOc1ccc2c(Nc3cc(CC(=O)Nc4cccc(F)c4)[nH]n3)ncnc2c1)CCOP(=O)(O)O	1.49%	–
O=C(OCC#CCSc1nnc(-c2cc3ccccc3cc2O)o1)c1ccc(F)cc1	4.75%	–
Cc1ccc(C(=O)N2CCN(c3ccc([N+](=O)[O-])cc3)CC2)cc1Cl	-0.556%	–
Cc1ccc(NS(=O)(=O)c2cc3c(cc2N[C@@H](C)CO)NC(=O)CC3)cc1C	-7.29%	–
CN(C)/C(N)=N/C(=N)N	–	inactive
O=S(=O)(c1cccc2ccccc12)n1ccc2ccc(N3CCN4CCCC4C3)cc21 (stereo not given)	-1.91%	–
O=C(OCC#CCSc1nnc(-c2cccc3ccccc23)o1)c1sc2ccccc2c1Cl	2.9%	–
O=C(OCC#CCSc1nnc(-c2cccc3ccccc23)o1)c1ccc(F)c(F)c1	-1.01%	–
C=C(C)C(=O)O[C@H]1[C@H]2C(=C)C(=O)O[C@@H]2C[C@@H](C)/C=C\C(=O)[C@](C)(O)[C@@H]1OC(C)=O	0.204% [at 57.7 µM]	–
